Screens as filed in PubChem BioAssay.
This is one part of a sample in which hits are shown more often than they occur.
Pf Dd2 growth = qHTS Primary assay for Inhibitors of Plasmodium falciparum Dd2 growth in vitro | P. falciparum Dd2 growth, SYBR Green, 72 h | Potency, µM (titrated, usually from 28.9 µM), without a hit: at the top dose activity, negative = inhibition, actives largely listed as inhibitors | hit rate 4.3% among 120,000; active means well fitted inhibition curve with a large enough effect;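 further: plate controls were DMSO vehicle for no effect and reference drug for full effect; nearly all actives have a fitted effect of over 65% in size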
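Readout: SYBR Green fluorescence, 485 nm excitation, 535 nm emission, after ~16 h lysis at 37C. Before that, Dd2-infected red cells (2.5% hematocrit) grew 72 h with compound, 29 uM top final concentration.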
An asterisk follows results filed as active; [ ] = another dose, or the depositor's remark. Potency means the concentration at half of the fitted maximal effect.

How did CC1(C)CC(NC(=O)C2CC(=O)N(c3n[nH]c4ccccc34)C2)CC(C)(C)N1 (configuration not stated) do in these assays?
Pf Dd2 growth: -8.0%

Results for CC(=O)Nc1ccc(CN2CCC[C@H]2c2nc(-c3ccc(N4CCC(C(N)=O)CC4)nc3)no2)cc1 ?
Pf Dd2 growth: inactive

What do the screens show for `Cc1ccc(N2CCN(c3cc(C)nc4c(-c5ccc(Cl)cc5)c(C)nn34)CC2C)cc1` (configuration not stated)?
Pf Dd2 growth: inactive

Results for C[C@]1(CO)[C@H]2Cc3sc(NC(=O)c4cccs4)nc3[C@@H](CC(=O)NCc3cccnc3)[C@]2(C)CC[C@H]1O ?
Pf Dd2 growth: inactive

How did Cc1ccc(NC(=O)[C@@H]2CNC[C@H](C(=O)NCc3cnn(C)c3C)C2)cn1 do in these assays?
Pf Dd2 growth: -11.6%

How did CCOc1ccccc1NC(=O)Cn1c(-c2ccc(F)cc2)nc(C)cc1=O do in these assays?
Pf Dd2 growth: -19.2%

Results for CCC(=O)N1CCN(c2nc3c(s2)CC(C(=O)Nc2ccc(C(C)C)cc2)CC3)CC1 (configuration not stated) ?
Pf Dd2 growth: -22.9%

How did CN(C)Cc1cc(C[C@@H]2CC[C@H](O)[C@@H](CNC(=O)N3CCOCC3)O2)no1 do in these assays?
Pf Dd2 growth: 20.8%[44.1 µM]

How did CCOC(=O)c1ccc(NC(=O)Cn2c(N3CCCCC3)nc(C)c(C)c2=O)cc1 do in these assays?
Pf Dd2 growth: inactive

What do the screens show for `Cc1ccc(-c2nn3c(C)nnc3c3ccccc23)cc1S(=O)(=O)NCCO`?
Pf Dd2 growth: 8.1%

How did CC(Oc1cccc(Cl)c1)C(=O)N1CCN(c2cc(-c3cccs3)[nH]n2)CC1 (configuration not stated) do in these assays?
Pf Dd2 growth: -3.6%

How did CSc1ccc(CCNC(=O)C2CCN(c3nc4ccccc4nc3C(F)(F)F)CC2)cc1 do in these assays?
Pf Dd2 growth: 32.6%

How did CCn1ccc2c(OCC(=O)NCc3ccccc3)cccc2c1=O do in these assays?
Pf Dd2 growth: 30.5%

Results for NCc1cccc(-c2cc(C(F)(F)F)ccc2Cl)c1 ?
Pf Dd2 growth: 10µM*

Results for COC(=O)c1ccc2c(c1)N(Cc1ccccc1)C(=O)c1ccccc1S2(=O)=O ?
Pf Dd2 growth: 56.5%

Results for Cc1cccc(CN2CCc3c(cc(C(=O)O)n3C)C2)c1 ?
Pf Dd2 growth: inactive

What do the screens show for `CCc1ccccc1NC(=O)Cn1c(-c2ccccc2)nc(C)cc1=O`?
Pf Dd2 growth: -3.8%

How did CCc1ccc(C(=O)N2CCCN(c3nnc4ccccn34)CC2)cc1 do in these assays?
Pf Dd2 growth: -13.2%

What do the screens show for `Cc1ccc(Nc2c(-c3ccccc3O)nc3cc(C)ccn23)cc1`?
Pf Dd2 growth: 5.62µM*

Results for Cc1cnc(CC2CCN(C(=O)NC(C)C)CC2)n1Cc1ccc(F)cc1 ?
Pf Dd2 growth: inactive

How did CN(C)S(=O)(=O)N1CC[C@H]2C(=O)NCCCCCCN(Cc3ccncc3)[C@@H]2C1 do in these assays?
Pf Dd2 growth: 18.0%

What do the screens show for `Cc1cc(Nc2ccccc2Cl)n2nc(-c3ccco3)nc2n1`?
Pf Dd2 growth: -27.7%

What do the screens show for `CCOc1ccc(S(=O)(=O)Nc2ccc3oc(C)c(C(=O)OC(C)C)c3c2)cc1`?
Pf Dd2 growth: inactive

How did COc1ccc(S(=O)(=O)c2cn(Cc3ccccc3)c3cc(N4CCCC4)c(F)cc3c2=O)cc1 do in these assays?
Pf Dd2 growth: 12.6µM*

How did Cc1ccn2c(Nc3ccccc3C)c(-c3ccccc3)nc2c1 do in these assays?
Pf Dd2 growth: inactive

What do the screens show for `COc1ccc(C)cc1NC(=O)CN1C(=O)NC2(CCC(C)CC2)C1=O` (configuration not stated)?
Pf Dd2 growth: inactive

What do the screens show for `Cc1ccccc1C(=O)Nc1nnc(S(=O)(=O)N(C)Cc2ccc(Cl)cc2)s1`?
Pf Dd2 growth: 58.3%

What do the screens show for `COc1ccc2[nH]cc(CCNC(=O)Nc3c(C)cccc3C)c2c1`?
Pf Dd2 growth: inactive

What do the screens show for `C=CCc1cc(C(=O)N2C[C@@H]3CCN(C)C[C@]3(C(=O)O)C2)ccc1OC`?
Pf Dd2 growth: -3.7%

What do the screens show for `COc1ccc(C2(C(=O)N3CCC(F)CC3)CCOCC2)cc1`?
Pf Dd2 growth: 12.6%

Results for CC(C)NC(=O)c1nc(-c2ccc(Cl)cc2Cl)c2cnccn12 ?
Pf Dd2 growth: 3.55µM*

What do the screens show for `CCc1ccccc1NC(=O)Cn1cc(S(=O)(=O)N2CCCC2)c(S(=O)(=O)N2CCCC2)c1`?
Pf Dd2 growth: inactive

How did O=C(Cc1ccccc1F)N1CCC(c2nc3c(nnn3Cc3ccc(F)cc3)c(=O)[nH]2)CC1 do in these assays?
Pf Dd2 growth: -17.5%

Results for CCc1nn(CC(=O)N2CCN(c3ccc(OC)cc3)CC2)c(=O)c2cc3sccc3n12 ?
Pf Dd2 growth: inactive

Results for COc1ccc(-c2nc(C)nc3c2CCN(Cc2ccnn2C)CC3)cc1 ?
Pf Dd2 growth: inactive

What do the screens show for `O=C(c1ccno1)N1C[C@@H]2OCC(=O)N(CC3CC3)[C@@H]2C1`?
Pf Dd2 growth: 31.2%[44.1 µM]

How did CCN(CC)CCOC(=O)c1ccc(NC(=O)c2cc3c(=O)n(CC)c4ccccc4c3s2)cc1 do in these assays?
Pf Dd2 growth: 0.794µM*

How did CCOC(=O)c1c(C)oc2nc(C)nc(NC(C)c3ccccc3)c12 (configuration not stated) do in these assays?
Pf Dd2 growth: 10µM*

What do the screens show for `Cc1ccc(CS(=O)(=O)c2cn(CC(=O)N(C)c3ccccc3)c3ccccc23)cc1`?
Pf Dd2 growth: -25.2%

What do the screens show for `CC(C)(C)OC(=O)N1CCC(c2c(C(=O)NCc3cccs3)cnn2-c2cccc(F)c2)CC1`?
Pf Dd2 growth: 7.94µM*

How did CC(C)N1CC2CCC(C1)N2CC1CCCC1 do in these assays?
Pf Dd2 growth: -37.6%[44.1 µM]

How did COC(=O)c1ccc2nc(CO[C@H]3CN(Cc4cnn(C)c4)C[C@H]3F)[nH]c2c1 do in these assays?
Pf Dd2 growth: -22.3%[44.1 µM]

How did C#CCN(CC=C)Cc1cnc(S(=O)(=O)CC)n1CCCc1ccccc1 do in these assays?
Pf Dd2 growth: inactive

Results for Cc1ccc(NC(=O)C2CCCN2S(=O)(=O)c2cccc3nsnc23)c(C)c1 (configuration not stated) ?
Pf Dd2 growth: inactive

How did CCCNC(=O)c1cc(-c2ccc(F)cc2)cn1C do in these assays?
Pf Dd2 growth: -20.3%

How did Cc1ccc(C)c2sc(N3CCN(C(=O)c4ccco4)CC3)nc12 do in these assays?
Pf Dd2 growth: 8.7%

What do the screens show for `CCOc1ccc(C2=CC(c3cc(Br)ccc3F)n3ncnc3N2)cc1Cl` (configuration not stated)?
Pf Dd2 growth: 11.2µM*

Results for O=C(c1ccc2ccccc2n1)N1CCN(C(=O)c2nnn3c2COC(c2ccccc2)C3)CC1 (configuration not stated) ?
Pf Dd2 growth: 6.31µM*

How did Cc1ccc(Nc2c(-c3ccc(N4CCOCC4)cc3)nc3cccc(C)n23)cc1 do in these assays?
Pf Dd2 growth: -17.6%

How did O=C(c1cncc(Br)c1)N1CCCN(C(=O)C2CC2)c2ccccc21 do in these assays?
Pf Dd2 growth: -17.9%

What do the screens show for `O=C(CCCCCn1c(=O)[nH]c2ccccc2c1=O)NCc1ccccc1`?
Pf Dd2 growth: 10µM*

Results for COc1cccc(-c2ccc(CN3C4CCC3CN(C(=O)Nc3ccccc3F)C4)cc2)c1 ?
Pf Dd2 growth: inactive

How did CCc1ccc(NC(=O)c2ccc(F)c(S(=O)(=O)N3CCN(c4ccc(OC)cc4)CC3)c2)cc1 do in these assays?
Pf Dd2 growth: -19.8%
